A selection: hits, their analogues and other compounds. The true share with any hit is near 3.5%.
MITF primary: human MITF inhibition, primary screen | O75030 | AlphaScreen MITF homodimerization, bead proximity signal | inhibition, % at 2.6 µM | 650,000 tested, 0.91% active | AID 1259374; in the data active = inhibition above about 50%;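 note: 0% = vehicle wells with protein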
TEAD-YAP block: TEAD-YAP interaction inhibition; AID 1259422; 640,000 tested, 1.4% active; HEK-TIYL cells, TEAD-Gal4/YAP UAS-luciferase luminescence; inhibition, % at 9.12 µM; in the data active = inhibition above about 32%;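 note: 0% = median of test compound wells and 100% = reference inhibitor wells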
FBW7 activator: activators of human E3 ligase FBW7; 650,000 tested, 0.13% active; normalized activity (activation), % at 26.1 µM; AlphaScreen FBW7–phospho-cyclin E peptide binding, activator screen; in the data active = normalized activity above about 1.9%;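 note: purified mutant Fbw7 with reduced substrate affinity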
GPR151 ag: activates the human receptor GPR151 | Q8TDV0 | 650,000 tested, 1% active | AID 1508602 | activation, % at 11.2 µM | PathHunter beta-arrestin GPR151 cells, luminescence; in the data active = activation above about 4.9%;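 note: 0% = median of compound wells and 100% = cells with positive control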
Target sequence (Q8TDV0 whole entry, looked up): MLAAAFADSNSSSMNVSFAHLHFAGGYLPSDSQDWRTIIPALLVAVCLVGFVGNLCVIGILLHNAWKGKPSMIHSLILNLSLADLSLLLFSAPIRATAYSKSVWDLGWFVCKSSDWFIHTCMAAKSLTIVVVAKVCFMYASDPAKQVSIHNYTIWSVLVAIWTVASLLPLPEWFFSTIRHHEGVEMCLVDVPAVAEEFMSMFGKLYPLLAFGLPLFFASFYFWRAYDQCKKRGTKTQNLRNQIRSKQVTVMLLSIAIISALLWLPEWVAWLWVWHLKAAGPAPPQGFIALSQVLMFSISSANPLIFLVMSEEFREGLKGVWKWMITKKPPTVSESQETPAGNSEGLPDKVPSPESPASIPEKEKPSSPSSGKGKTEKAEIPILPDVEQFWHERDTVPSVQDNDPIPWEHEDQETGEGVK
* marks the source's active call; other numbers are inactive results; ! = a repeat was not active.

SMILES	MITF primary	TEAD-YAP block	FBW7 activator	GPR151 ag
CCc1ccc(/C=N/NC(=O)COc2ccc3c(c2)OCO3)cc1	14	0	0	1
C/C(=N\Nc1cccc(C(=O)O)c1)c1ccc(Br)cc1	22	-52	0	1
COc1ccc(-c2nnc(NC(=O)CS(=O)(=O)c3ccccc3)o2)cc1	16	-9	0	-1
O=C1COc2cc(S(=O)(=O)Nc3ccc(F)c(Cl)c3)c(Cl)cc2N1	8	2	0	0
NC(=O)c1ccccc1Nc1ccnc(Nc2ccc(N3CCOCC3)cc2F)c1	-7	38*	0	0
CCOC(=O)N1c2ccc(F)cc2CCC1C (stereo unspecified)	10	7	0	1
Cc1cccnc1CCNC(=O)c1cc(COc2ccc3ncccc3c2)on1	18	26	0	1
O=C(COc1ccc([N+](=O)[O-])cc1)Nc1cc(C(F)(F)F)ccc1N1CCOCC1	-14	-12	0	1
CCc1ccc2oc(-c3ccc(C)c(N)c3)nc2c1	15	43*	0	-7
COc1ccc(Cl)cc1NS(=O)(=O)c1ccc(OC)c(OC)c1	13	-3	0	1
CNc1c2ccccc2nc2ccccc12	-14	71*	0	0
CN(C)c1ccc(/C=N/NC(=S)Nc2cccc(C(=O)O)c2)cc1	-7	64*	0	1
COc1ccc(-c2nc(NCCN3CCOCC3)c3ncn(-c4ccccc4)c3n2)cc1	16	47*	0	-1
C(=Nc1ccc(N2CCOCC2)cc1)c1ccccc1	14	65*	-1	0
Cc1ccc(-c2cc(C(=O)N3CCOCC3)no2)cc1	3	43*	0	-3
CCOC(=O)c1cnc2c(Cl)c(Cl)ccc2c1NC1CCCCC1	-3	-6	0	-1
CC1CCN(Cc2cc(COC(C)C)c3cccnc3c2O)CC1	85*	15	-1	-3
CC1(C)CC(N2CCCCC2)=CC(=[N+]2CCCCC2)C1	5	75*	0	2
CCCCC(=O)Nc1ccc(Cl)c(-c2nc3cc(C)cc(C)c3o2)c1	9	-2	0	1
CCOc1ccc(NC(=O)CSc2nc3n[nH]c(C)c3c(=N)n2-c2ccc(OCC)cc2)cc1	1	30	0	-1
O=[N+]([O-])c1ccc(/C=C/c2ccc(O)cc2)cc1	4	49*	0	-11
COc1ccc(C2=NN(C(=O)C34CC5CC(CC(C5)C3)C4)C(c3ccc(OC)cc3)C2)cc1 (stereo unspecified)	15	7	0	-1
CNC(=O)/C(C#N)=C/c1c(Oc2cccc(C)c2C)nc2c(C)cccn2c1=O	8	35*	0	0
Cc1nc2sccn2c1-c1csc(Nc2ccc(Br)cc2)n1	-6	49*	0	0
COc1ccc(/C=N/NC(=S)Nc2cccc(C(=O)O)c2)c(OC)c1	-4	4	0	-2
SMILES	MITF primary	TEAD-YAP block	FBW7 activator	GPR151 ag
Nc1cc(C(=O)OCC(=O)Nc2ccc(OC(F)F)cc2)ccc1Cl	-3	2	0	-1
O=C(Nc1ccc2sccc2c1)c1ccc2c(c1)OCO2	-8	72*	0	-7
c1ccc(C2(CNc3nc4nonc4nc3N3CCOCC3)CCOCC2)cc1	8	-6	0	-2
Oc1ccc(/C=N/NC(=S)Nc2cccnc2)c(O)c1O	84*	-6	-1	-1
Cc1ccc(Cn2c(C)c3cnn(CC(=O)NC(C)(C)C)c(=O)c3c2C)cc1	12	-4	0	0
CCCn1nnnc1SCC(=O)Nc1ccc(NC(C)=O)cc1	11	15	0	-1
Cc1ccc2nc(-c3ccc(NC(=O)c4ccccc4C(=O)O)cc3)sc2c1	14	83*	0	-6
O=c1c(O)cc([C@H]2Oc3cc(O)cc(O)c3C[C@H]2O)cc2c([C@H]3Oc4cc(O)cc(O)c4C[C@@H]3O)cc(O)c(O)c12	76*	-6	0	-1
Cc1cc(-n2c(SCC(=O)NCC3CCCO3)nc3ccsc3c2=O)ccc1Cl (stereo unspecified)	-10	-8	0	1
O=C(O)C1Nc2c(I)cccc2C2C=CCC12 (stereo unspecified)	83*	7	-1	0
COc1cc(C#N)ccc1OCC(=O)c1ccccc1	11	-8	0	-2
COc1ccc(NC(=O)/C(C#N)=C/c2ccccc2OC(C)C)cc1	2	51*	0	3
CC(=O)Oc1cccc2ccc(/C=C/c3cccc(F)c3)nc12	-7	40*	0	-5
CCOC(=O)/C=C/C(=O)Nc1cc(Cl)c(Cl)cc1Cl	-1	58*	0	1
O=C(N=c1sn2c(c1[N+](=O)[O-])CCCCC2)c1ccccc1	-2	84*	0	-2
CC1CCCN(c2cc(Nc3ccccc3O)c([N+](=O)[O-])c3nonc23)C1 (stereo unspecified)	11	-10	0	0
CCOC(=O)/C(=C\N(C)C)C(=O)c1cc([N+](=O)[O-])c(Cl)cc1Cl	5	38*	0	0
Cc1nc2ccccn2c1C(=O)NCc1ccccc1Oc1ccccc1	21	3	1.9*	-1
CCCCN=C1NS(=O)(=O)c2ccccc21	6	-8	0	2
CCN(Cc1ccccc1)S(=O)(=O)c1cc(C(=O)Nc2ccc(F)c(F)c2)ccc1F	11	59*	0	1
CCCCC(CC)CNC(=O)CCn1c(=O)[nH]c2ccsc2c1=O (stereo unspecified)	8	-2	0	1
COc1ccccc1/C=N/NC(=O)C(C)Oc1ccc(Cl)cc1 (stereo unspecified)	-15	1	0	-1
Cc1cc(CN2CCC(Oc3ccc(C(=O)NCc4ccncc4)cc3)CC2)oc1C	-13	33*	0	0
Cc1csc(=NC23CC4CC(CC(C4)C2)C3)o1	7	6	0	3
COc1ccc(C2=N/C(=C/c3ccccc3Cl)C(=O)O2)cc1Br	-9	-3	0	0
SMILES	MITF primary	TEAD-YAP block	FBW7 activator	GPR151 ag
N#Cc1ccc(-c2cccs2)nc1SCC(=O)c1ccc(Cl)cc1Cl	0	-4	0	-1
Cc1nc(C)c(/C(O)=C/c2nc3ccccc3oc2=O)s1	58*	-4	1	-3
Oc1ccccc1/C=N\Nc1nc2ccccc2o1	22	52*	0	-3
Cc1cc(C)cc(OCC(=O)Nc2ccccn2)c1	10	-42	0	-1
Cc1nc2cc(NCc3nc4ccccc4n3C)ccc2n1C	9	81*	1	-11
CCN(Cc1ccccc1)S(=O)(=O)c1cc(C(=O)Nc2ccc(Cl)c(Cl)c2)ccc1F	12	55*	0	1
COc1ccc(CCn2c(SCC(=O)Nc3ccc(C)c(Cl)c3)nc3ccccc3c2=O)cc1OC	3	11	1	-1
COC(=O)Nc1nc2ccc(C(=O)c3ccc(F)cc3)cc2[nH]1	12	35*!	0	0
Cc1cc(NC(=O)c2ccc(S(=O)(=O)NC3CC3)cc2)c2cc(F)cc(F)c2n1	-11	48*	0	-1
COc1cccc(C(=O)Oc2ccc(C=C3C(=O)NC(=O)NC3=O)cc2OC)c1	4	-2	-1	2

Assay outcomes deposited in PubChem by The Scripps Research Institute Molecular Screening Center.
